# Activity calls are given as the source filed them.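 The calls were made as follows: active = blocks over 70% of labeled estradiol binding at 10 µM, or over a set limit at 100 nM; inactive = the rest.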
# Biological target: Estrogen receptor beta (Homo sapiens) (UniProt Q92731)
# Test: displacement of fluorescent estrogen from ERbeta – cell-based, Cos7 ERbeta-GFP, flow cytometry, primary screen (AID 1210);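 also: 0% = DMSO vehicle wells and 100% = complete loss of labeled estradiol signal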
# Conditions: fluorescent estrogen binding, at 10 µM, active compounds read high
# Sequence of Estrogen receptor beta (Homo sapiens) (Q92731 whole entry, looked up): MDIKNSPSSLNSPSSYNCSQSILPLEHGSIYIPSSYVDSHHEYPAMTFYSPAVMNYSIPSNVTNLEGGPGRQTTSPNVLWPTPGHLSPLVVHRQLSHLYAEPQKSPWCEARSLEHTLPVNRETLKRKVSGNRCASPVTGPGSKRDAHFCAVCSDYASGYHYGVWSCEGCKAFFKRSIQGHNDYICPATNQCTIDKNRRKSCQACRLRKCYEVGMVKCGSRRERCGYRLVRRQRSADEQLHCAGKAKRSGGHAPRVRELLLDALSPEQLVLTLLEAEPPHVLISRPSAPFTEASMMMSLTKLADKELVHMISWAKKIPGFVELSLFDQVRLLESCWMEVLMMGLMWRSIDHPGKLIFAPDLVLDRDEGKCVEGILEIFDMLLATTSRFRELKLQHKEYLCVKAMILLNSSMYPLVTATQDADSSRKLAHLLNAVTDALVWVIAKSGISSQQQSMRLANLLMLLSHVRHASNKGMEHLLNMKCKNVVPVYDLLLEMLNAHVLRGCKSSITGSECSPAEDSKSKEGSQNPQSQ
row,SMILES,inhibition
1,O=C(O)c1cccc2c1NC(c1cccc([N+](=O)[O-])c1)C1CC(Sc3ccccc3[N+](=O)[O-])C(Cl)C21 (stereo unspecified),67% (inactive)
2,CC1(C)CC(CCNCc2ccc3c(c2)OCO3)(Cc2ccccc2)CCO1 (stereo unspecified),16% (inactive)
3,COc1ccc(Cn2c(N)c(C(=O)NCc3ccco3)c3nc4ccccc4nc32)cc1,64% (inactive)
4,NC(=O)c1ccc(N=Nc2c(O)[nH]c(=O)[nH]c2=O)cc1,11% (inactive)
5,O=C(O)c1ccc2c(c1)C1C(Cl)C(Sc3ccccc3[N+](=O)[O-])CC1C(c1cccc([N+](=O)[O-])c1)N2 (stereo unspecified),0% (inactive)
6,COc1ccc(C2(CN)CCCC2)cc1OC,8% (inactive)
7,CCNCC1(c2ccc(OC)c(OC)c2)CCCC1,14% (inactive)
8,CCOc1ccccc1N1C(=O)NC(=O)C(CCc2ccncc2)(CCc2ccncc2)C1=O,41% (inactive)
9,CC(=O)c1ccc2c(c1)C1C(Cl)C(Sc3ccccc3[N+](=O)[O-])CC1C(c1ccccc1[N+](=O)[O-])N2 (stereo unspecified),36% (inactive)
10,Cc1ccc(S(=O)(=O)Cc2ccc(C(=O)N3CCC4(CC3)OCCO4)o2)cc1,56% (inactive)
11,CC(=O)c1ccc2c(c1)C1C(Cl)C(Sc3ccccc3[N+](=O)[O-])CC1C(c1ccccc1)N2 (stereo unspecified),33% (inactive)
12,CC(=O)c1ccc2c(c1)C1C(Cl)C(Sc3ccccc3[N+](=O)[O-])CC1C(C(=O)O)N2 (stereo unspecified),34% (inactive)
13,O=C(O)c1cccc2c1NC(C(=O)O)C1CC(Sc3ccccc3[N+](=O)[O-])C(Cl)C21 (stereo unspecified),0% (inactive)
14,Cc1ccc2c(c1Cl)NC(C(=O)O)C1CC(Sc3ccccc3[N+](=O)[O-])C(Cl)C21 (stereo unspecified),21% (inactive)
15,COc1ccc(CC2NCCc3cc(OC)c(OC)cc32)cc1OC (stereo unspecified),10% (inactive)
16,COc1cc2c(cc1OC)CC(C)(C)NC2,11% (inactive)
17,COc1ccc2[nH]cc(CCN=C(N)N)c2c1,16% (inactive)
18,COc1ccc(C2(CN)CCCC2)cc1,5% (inactive)
19,O=C1C2CCN(CC2)C1Cc1ccc(O)cc1 (stereo unspecified),19% (inactive)
20,N=c1c[n+](CCc2ccc(O)cc2)[n-]o1,29% (inactive)
21,C[C@H]1CCC[C@@H](O)CCC/C=C/c2cc(O)cc(O)c2C(=O)O1,71% (active)

# From PubChem BioAssay AID1210 (NMMLSC, 2008)
